Measurements from PubChem BioAssay (Tox21).
Where “and” joins values, the source holds several entries; their conditions need not be identical. Identical values can stand only once. Inconclusive results are not listed. A call without a number means that no potency is given here. Where a structure was tested more than once in an assay, its records may differ in their call. Calls of active or inactive are those of the source. Unless noted, calls follow the shape of the dose curve; as a rule, active = well fitted curve in the direction sought with a large enough effect in the repeat runs; inconclusive = weak or mixed curves; inactive = no such curve, though single readings can be large; an effect the other way counts as inactive or inconclusive.

Experiments:
[1] = biological target: Progesterone receptor (Homo sapiens) (UniProt P06401); assay: qHTS assay to identify small molecule agonists of the progesterone receptor (PR) signaling pathway (AID 1346784; calls by dose curve; also: nearly all actives have a fitted effect of over 30% in size)
Progesterone receptor (Homo sapiens), sequence (P06401 whole entry, looked up): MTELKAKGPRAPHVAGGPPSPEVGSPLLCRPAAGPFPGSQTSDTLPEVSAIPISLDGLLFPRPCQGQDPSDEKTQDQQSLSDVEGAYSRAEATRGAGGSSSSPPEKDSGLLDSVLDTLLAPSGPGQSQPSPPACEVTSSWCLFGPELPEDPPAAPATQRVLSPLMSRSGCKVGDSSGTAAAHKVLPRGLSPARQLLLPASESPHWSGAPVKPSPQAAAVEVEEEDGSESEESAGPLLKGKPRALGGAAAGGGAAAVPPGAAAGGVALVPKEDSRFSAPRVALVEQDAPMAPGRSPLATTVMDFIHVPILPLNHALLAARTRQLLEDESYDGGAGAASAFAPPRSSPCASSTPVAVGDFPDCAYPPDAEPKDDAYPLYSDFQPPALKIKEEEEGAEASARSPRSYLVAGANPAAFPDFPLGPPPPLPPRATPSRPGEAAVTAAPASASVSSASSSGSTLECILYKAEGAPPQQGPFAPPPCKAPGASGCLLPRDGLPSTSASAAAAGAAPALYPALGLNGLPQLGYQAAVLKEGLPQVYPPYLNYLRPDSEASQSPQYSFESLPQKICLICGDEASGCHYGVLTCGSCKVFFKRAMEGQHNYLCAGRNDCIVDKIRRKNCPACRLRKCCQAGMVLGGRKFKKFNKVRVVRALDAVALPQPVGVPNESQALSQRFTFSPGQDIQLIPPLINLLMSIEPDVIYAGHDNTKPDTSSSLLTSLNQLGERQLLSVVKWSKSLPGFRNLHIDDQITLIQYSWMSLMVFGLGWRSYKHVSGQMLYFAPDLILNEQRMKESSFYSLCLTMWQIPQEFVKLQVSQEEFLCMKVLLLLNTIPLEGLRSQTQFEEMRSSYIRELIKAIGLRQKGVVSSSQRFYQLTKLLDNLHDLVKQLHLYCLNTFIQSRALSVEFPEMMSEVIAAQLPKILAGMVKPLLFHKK
Outline: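 PR-UAS-bla HEK 293T cells (beta-lactamase reporter under UAS) in 2% charcoal-stripped FBS, dosed with 23 nL compound after 6 hr, incubated 16hr at 37C. LiveBLAzer B/G FRET substrate added, fluorescence read after 2 hours.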

[2] = biological target: Progesterone receptor (Homo sapiens) (UniProt P06401); assay: qHTS assay to identify small molecule antagonists of the progesterone receptor (PR) signaling pathway (AID 1346795; active = well fitted inhibition curve with a large enough effect in the signal ratio in the repeat runs, not every such curve was filed as active; the % refers to the signal ratio; also: potency is read from the fitted curve at half-maximal effect)
Outline: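 PR-UAS-bla HEK293T cells with beta-lactamase reporter under UAS control, in 2% charcoal-stripped FBS, treated with compounds plus 1 nM promegestone (R5020, final) for 16 hr at 37C. Read-out: FRET beta-lactamase substrate fluorescence after 2 hr at room temperature.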

[3] = qHTS assay to identify small molecule antagonists of the progesterone receptor (PR) signaling pathway - cell viability counter screen (AID 1346798); also: series mostly up to about 92 µM; nearly all actives have a fitted effect of over 50% in size
Outline: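 PR-UAS-bla HEK293T cells, 3,000/well in 2% charcoal-stripped FBS medium, dosed with compounds plus R5020 agonist and incubated 16 h at 37C. Viability then measured in the same wells by CellTiter-Glo luminescence after 30 min at RT.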

[4] = qHTS assay to identify small molecule antagonists of the TGF-beta/Smad signaling pathway - cell viability counter screen (AID 1346824); also: nearly all actives have a fitted effect of over 50% in size
Outline: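 Cytotoxicity counter-screen run in the same wells as the beta-lactamase Smad reporter read: CellTiter-Glo luminescence after 30 min at room temperature. HEK 293T SBE-bla cells had 5 hr compound exposure at 37 C with TGF-beta1 (0.25 ng/mL stock).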

[5] = qHTS assay to identify small molecule agonists of the TGF-beta/Smad signaling pathway - cell viability counter screen (AID 1346829); also: nearly all actives have a fitted effect of over 45% in size; also: potency is read from the fitted curve at half-maximal effect
Outline: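 Cytotoxicity counter screen: CellTiter-Glo luminescence (30 min, room temperature) measured in the SBE-bla HEK 293T reporter wells after 5 hr compound treatment at 37 C and the 2 hr substrate step.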

[6] = qHTS assay to identify small molecule agonists of the TGF-beta/Smad signaling pathway (AID 1346859; active = well fitted activation curve with a large enough effect in the signal ratio in the repeat runs, not every such curve was filed as active; the % refers to the signal ratio; also: series mostly up to about 77 µM)
Outline: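 SBE-bla HEK293T cells plated overnight, then compound exposure for 5 h at 37 C. Beta-lactamase reporter read with LiveBLAzer B/G FRET substrate after 2 h at room temperature, fluorescence at 405 nm excitation, 460/530 nm emission.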

[7] = Human pregnane X receptor (PXR) small molecule agonists, qHTS cell viability counter screen (AID 1346977); also: nearly all actives have a fitted effect of over 50% in size; also: potency is read from the fitted curve at half-maximal effect
Outline: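 PXR-Luc HepG2 cells (2,000/well, 5% charcoal-stripped FBS) preincubated 5 hr, then exposed to compounds 24 hr at 37 C. Viability read in the same wells by CellTiter-Fluor fluorescence, reagent added at 23 hr, 1 hr incubation.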

[8] = biological target: Thyrotropin-releasing hormone receptor (Homo sapiens) (UniProt P34981); assay: qHTS assay to identify small molecule antagonists of the thyrotropin-releasing hormone receptor (TRHR) signaling pathway (AID 1346877; active = well fitted inhibition curve with a large enough effect in the repeat runs, not every such curve was filed as active; also: series mostly up to about 51 µM)
Thyrotropin-releasing hormone receptor (Homo sapiens), sequence (P34981 whole entry, looked up): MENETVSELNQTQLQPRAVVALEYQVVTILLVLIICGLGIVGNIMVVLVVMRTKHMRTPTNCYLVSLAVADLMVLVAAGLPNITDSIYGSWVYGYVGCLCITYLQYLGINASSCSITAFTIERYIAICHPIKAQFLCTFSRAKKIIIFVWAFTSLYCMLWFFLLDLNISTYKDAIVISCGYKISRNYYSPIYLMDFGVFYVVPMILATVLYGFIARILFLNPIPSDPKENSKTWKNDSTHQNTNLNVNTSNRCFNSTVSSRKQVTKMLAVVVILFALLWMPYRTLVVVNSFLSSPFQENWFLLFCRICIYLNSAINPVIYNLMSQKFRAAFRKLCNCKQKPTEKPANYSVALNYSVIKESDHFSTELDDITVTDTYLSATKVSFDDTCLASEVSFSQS
Outline: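 Calcium signal in dye-loaded TRHR/HEK293 cells; compounds added 5 min before TRH (1 nM final); fluorescence monitored 3 min at 1 s steps.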

[9] = biological target: Thyrotropin-releasing hormone receptor (Homo sapiens) (UniProt P34981); assay: qHTS assay to identify small molecule agonists of the thyrotropin-releasing hormone receptor (TRHR) signaling pathway (AID 1346891; calls by dose curve; also: series mostly up to about 58 µM)
Outline: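 HEK293 cells expressing TRHR plated 18 h at 37 C/5% CO2, calcium dye-loaded 2 h at 37 C, then compound added (agonist mode); kinetic calcium fluorescence read 3 min at 1 s intervals; 15 concentrations in triplicate.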

[10] = qHTS assay to identify small molecule agonists of the progesterone receptor (PR) signaling pathway - cell viability counter screen (AID 1346799; calls by dose curve; also: nearly all actives have a fitted effect of over 45% in size)
Outline: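 Counter screen in the PR-UAS-bla HEK293T wells (2% charcoal-stripped FBS, 16 h compound exposure at 37 C) after the bla read. CellTiter-Glo added, 30 min at room temperature, luminescence read as cell viability.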

| SMILES | Potency [1] | Potency [2] | Potency [3] | Potency [4] | Potency [5] | outcome [6] | Potency [7] | Potency [8] | Potency [9] | Potency [10] |
| --- | --- | --- | --- | --- | --- | --- | --- | --- | --- | --- |
| CC(=O)C(=O)O | inactive | inactive | inactive | inactive | inactive | inactive | inactive |  |  |  |
| CS(=O)(=O)OCCCCOS(C)(=O)=O | inactive | inactive | inactive | inactive | inactive | inactive | inactive | inactive | inactive |  |
| Cc1ncc([N+](=O)[O-])n1C | inactive | inactive | inactive | inactive | inactive | inactive | inactive | inactive | inactive |  |
| C[C@](N)(Cc1ccc(O)c(O)c1)C(=O)O | inactive | inactive | inactive | inactive | inactive | inactive | inactive | inactive | inactive | inactive |
| COc1ccc2cc(S(=O)(=O)N[C@H](CC(=O)N[C@H](Cc3ccc(CN4[C@H](C)CCC[C@@H]4C)cc3)C(=O)N(C)C(C)C)c3ccc4c(c3)OCO4)ccc2c1 | inactive | 57.9 µM (active) |  |  |  |  | 13 µM (active) |  |  |  |
| Oc1ccccc1 |  |  | inactive | inactive | inactive | inactive | inactive |  |  |  |
| Nc1ccc([N+](=O)[O-])cc1O |  |  |  |  | inactive | inactive | 30.6 µM (active) |  |  |  |
| CCCCC(CC)C(=O)O (stereo not drawn) | inactive | inactive |  | inactive | inactive | inactive | inactive |  |  |  |
| NC(=O)n1c(O)c(C(=O)c2cccs2)c2cc(Cl)ccc21 | inactive |  |  | inactive | inactive | inactive |  | inactive | inactive |  |
| Cc1cn([C@H]2C=C[C@@H](CO)O2)c(=O)[nH]c1=O | inactive | inactive |  | inactive | inactive | inactive | inactive |  |  |  |
| CN1CCc2cccc3c2[C@H]1Cc1ccc(O)c(O)c1-3 | inactive |  | inactive | inactive | inactive | inactive | 43.7 µM (active) and 18.1 µM (active) and 29.8 µM (active) | inactive | inactive |  |
| CCc1nc(N)nc(N)c1-c1ccc(Cl)cc1 | inactive |  | inactive | inactive | inactive and 16.9 µM (active) | inactive | 49.3 µM (active) |  |  | inactive |
| CN1[C@@H]2CC(OC(=O)[C@H](CO)c3ccccc3)C[C@H]1[C@@H]1O[C@@H]12 (stereo partly drawn) | inactive | inactive |  | inactive | inactive | inactive | inactive |  |  |  |
| CN(C)C(=S)SC(=S)N(C)C | inactive |  |  | inactive | inactive | inactive | 7.08 µM (active) and 545 nM (active) and 2.66 µM (active) | inactive | inactive |  |
| Nc1ccc(O)c([N+](=O)[O-])c1 |  |  |  | inactive | inactive | inactive |  | inactive | inactive |  |
| C=C1CC[C@H](O)C/C1=C\C=C1/CCC[C@]2(C)[C@@H]([C@H](C)CCCC(C)C)CC[C@@H]12 |  |  |  | inactive | inactive | inactive | inactive | inactive | inactive |  |
